# Source: PubChem BioAssay (NCATS)
# Where “and” joins values, the source holds several entries; their conditions need not be identical. Equal values may be shown once. Inconclusive results are not listed. Where a call stands in place of a potency, no number is given. The source holds several records for some structures; these can differ, active in one and inactive in another. Calls of active or inactive are those of the source. Calls come from the whole dose curve; as a rule, active = well fitted inhibition curve with a large enough effect; inconclusive = small, poorly fitted or top-dose-only effect; inactive = flat fitted curve, though single readings scatter.
# Molecular target: Glutathione peroxidase 1 (Homo sapiens) (UniProt P07203)
# Sequence (P07203 whole entry, looked up): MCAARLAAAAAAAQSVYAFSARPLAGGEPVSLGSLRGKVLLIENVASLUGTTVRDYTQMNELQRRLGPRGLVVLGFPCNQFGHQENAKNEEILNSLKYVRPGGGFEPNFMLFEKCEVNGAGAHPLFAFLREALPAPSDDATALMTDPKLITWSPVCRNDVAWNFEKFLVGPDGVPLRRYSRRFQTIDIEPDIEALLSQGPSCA
# Assay: Primary qHTS Assay for Inhibitors of Recombinant Selenoprotein Glutathione Peroxidase 1 (GPX1) (AID 1845191); note: nearly all actives have a fitted effect of over 65% in size
# Settings: recombinant GPX1, GR-coupled NADPH fluorescence, 15 min; series mostly up to 48.8 µM
# Source text: Assay Provider: Elias S.J. Arner MD PhD.
# Department of Medical Biochemistry and Biophysics
# Karolinska Institutet, Solna, Stockholm, Sweden
# Selenoprotein glutathione peroxidases (GPX), like the ubiquitously expressed GPX1 and the ferroptosis modulator GPX4, enact their antioxidant activities by reducing hydroperoxides using glutathione. […] GPX1 and GPX4 inhibitors have thus shown promise as anti-cancer agents. Existing inhibitors are often promiscuous, or modulate GPX activity only indirectly, so novel direct inhibitors identified through screening against GPX1 and GPX4 could be valuable. Here, we developed optimized glutathione reductase (GR)-coupled GPX assays for the biochemical high-throughput screen (HTS) of almost 12,000 compounds with known mechanisms of action. Initial hits were triaged using a GR counter-screen, assessed for isoform specificity using a separate GPX2 assay, and were assessed for general selenocysteine-targeting activity using a thioredoxin reductase (TXNRD1) assay. With this suite of assays, we identified novel GPX1/GPX2- and GPX4-specific inhibitors and can here present a validated pipeline for future discovery research for selenoprotein-targeting agents.
# SEQUENCE No. (e.g., 1, 2, 3, etc.); […] (e.g., Cells, Incubation, Reagent, etc.); VALUE; DESCRIPTION.
# 1; Reagent 1; 3 uL; GPx1 enzyme or no enzyme control in 1536-well, black, solid Greiner assay plate.
# 2; Compound; 25 nL; Kalypsis pin tool (Wako USA) equipped with a 1536-well pin head.
# 3; Incubation; 30 min; room temperature.
# 4; Reagent 2; 1 uL; 10 nM GPX1, 1 mM GSH, 0.5 mM CHP, 0.5 mM NADPH, 100 nM GR, 0.01% BSA substrate
# 5; Detection; Fluorescence; ViewLux microplate reader, excitation 340 nm and emission 450 nm.
# 6; Incubation; 15 min; room temperature.
# 7; Detection; Fluorescence; ViewLux microplate reader, excitation 340 nm and emission 450 nm.
# NOTES (numbers refer to Sequence numbers above)
# 1. 3 uL of 16.66 nM GPX1 and 0.016% BSA in assay buffer (50 mM Tris-HCl, 2 mM EDTA (pH 7.5), 150 mM NaCl) was added to columns 3-48 of 1536-well assay plates using a BioRAPTR Flying Reagent Dispenser (Let's Go Robotics (LGR), Carlsbad, CA). A no-enzyme control (0.01% BSA in TES assay buffer) was added to columns 1-2.
# 2. 25 nL of test compounds and DMSO controls were added to each well with a pin tool (Kalypsys).
# 3. The assay plates were incubated for 30 minutes at room temperature.
# 4. 1 uL of master mix (500 nM glutathione reductase (GR), 5 mM reduced glutathione (GSH), 2.5 mM NADPH in assay buffer) was added. 1 uL of cumene hydroperoxide (CHP) ([2.5 mM] in 50% EtOH) was then added within 5 minutes to initiate the reaction. Final concentrations were: 10 nM GPX1, 1 mM GSH, 0.5 mM CHP, 0.5 mM NADPH, 100 nM GR, 0.01% BSA.
# 5. Initial fluorescence readout (t=0) at 340/450 nm was measured using a ViewLux multimodal detector (PerkinElmer, Waltham, MA).
# 7. Endpoint fluorescence readout (t=15) at 340/450 nm was measured 15 min after room temperature incubation.
# Potency is the fitted concentration of half-maximal effect.
row,SMILES,Potency
1,Clc1ccc(C(Cn2ccnc2)OCc2ccsc2Cl)c(Cl)c1 (stereo not given),inactive
2,Cc1cc(=O)oc2cc(O)ccc12,18 µM (active) and 4.09 µM (active)
3,Cc1ccc(C(=O)c2cc(O)c(O)c([N+](=O)[O-])c2)cc1,inactive
4,CC(C)c1ccc2c(c1)c(SC(C)(C)C)c(CC(C)(C)C(=O)O)n2Cc1ccc(Cl)cc1,inactive
5,CC1=C(C)C(=O)C(C(CCCCCC(=O)O)c2ccccc2)=C(C)C1=O (stereo not given),inactive
6,COc1cc2c(N3CCN(C(=O)Nc4ccc(OC(C)C)cc4)CC3)ncnc2cc1OCCCN1CCCCC1,inactive
7,CCOC(=O)C(C)Oc1cccc2c(=O)n(CC(=O)Nc3ccc4c(c3)OCCO4)ccc12 (stereo not given),inactive
8,CCCS(=O)c1ccc2nc(NC(=O)OC)[nH]c2c1 (stereo not given),inactive
9,CC(C)[C@H](N)C(=O)OCCOCn1cnc2c(=O)[nH]c(N)nc21,inactive
10,Clc1ccc(C(Cn2ccnc2)OCc2c(Cl)cccc2Cl)c(Cl)c1 (stereo not given),inactive
11,O=Nc1c(-c2c(O)[nH]c3cc(Br)ccc23)[nH]c2ccccc12,inactive
12,C[Se]CCC(N)C(=O)O (stereo not given),inactive
13,Cc1ccc(Nc2nccc(N(C)c3ccc4c(C)n(C)nc4c3)n2)cc1S(N)(=O)=O,inactive
14,Nc1ccc(S(N)(=O)=O)cc1,inactive
15,COC1=C(OC)C(=O)C(CCCCCCCCCCO)=C(C)C1=O,inactive and 7.28 µM (active)
16,NCCCCNCCCN,inactive
17,c1cnc2cc3c(cc2n1)C1CNCC3C1,inactive
18,C[C@H](Cc1ccc(O)c(O)c1)[C@@H](C)Cc1ccc(O)c(O)c1,inactive
19,CN(C)c1ccc(O)c2c1C[C@H]1C[C@H]3[C@H](N(C)C)C(=O)C(C(N)=O)=C(O)[C@@]3(O)C(=O)C1=C2O,inactive
20,S=c1nc[nH]c2nc[nH]c12,inactive

row,SMILES,Potency
1,COc1c(O)cc2c(c1O)[C@@H]1O[C@H](CO)[C@@H](O)[C@H](O)[C@H]1OC2=O,inactive
2,Cc1c(C(=O)NN2CCCCC2)nn(-c2ccc(Cl)cc2Cl)c1-c1ccc(Cl)cc1,inactive
3,O=C(O)c1cccc(-c2noc(-c3ccccc3F)n2)c1,inactive
4,CC(=O)Nc1ccc(O)cc1,inactive
5,CCOC(=O)C1=C(O)C(=O)N(Cc2ccccc2)C1,inactive
6,Nc1cccc2c1CN(C1CCC(=O)NC1=O)C2=O (stereo not given),inactive
7,O=C(c1ccccc1)c1ccc2n1CCC2C(=O)O (stereo not given),inactive
8,CCCc1cc(=O)[nH]c(=S)[nH]1,inactive
9,CS(=O)(=O)OCCCCOS(C)(=O)=O,inactive
10,Cc1c(OCC(F)(F)F)ccnc1CS(=O)c1nc2ccccc2[nH]1 (stereo not given),inactive
11,COc1ccccc1N1CCN(CCN(C(=O)C2CCCCC2)c2ccccn2)CC1,inactive
12,CC(C)C[C@H](NC(=O)[C@H](Cc1ccccc1)NC(=O)c1cnccn1)B(O)O,inactive
13,O=c1oc2cc(O)ccc2s1,inactive
14,O=C(O)c1cc(=O)c2c(OCC(O)COc3cccc4oc(C(=O)O)cc(=O)c34)cccc2o1,inactive
15,CCCCC(CC)COC(=O)C(C#N)=C(c1ccccc1)c1ccccc1 (stereo not given),inactive
16,COc1ccc2cc([C@H](C)C(=O)O)ccc2c1,inactive
17,CC1Cc2ccccc2N1NC(=O)c1ccc(Cl)c(S(N)(=O)=O)c1 (stereo not given),inactive
18,Cc1cc(O)c2c(c1)C(=O)c1cc(O)cc(O)c1C2=O,inactive
19,CCC1=C(C)CN(C(=O)NCCc2ccc(S(=O)(=O)NC(=O)NC3CCC(C)CC3)cc2)C1=O (stereo not given),inactive
20,CCCCCCCCCCCCCCCCCCCCCCO,inactive
